This is a sample that favours compounds with a hit; in the whole collection about 0.85% have one here.
GAA spleen mod = inhibits or activates alpha-glucosidase in human spleen homogenate; P10253; human spleen homogenate, 4-MU-alpha-glucoside fluorescence; Potency, µM (top dose mostly 79.9 µM), for inactives: at the top dose activity change, negative = inhibition, actives largely listed as inhibitors; 0.006% of 240,000 active; AID 2112;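 also: potency is read from the fitted curve at half-maximal effect; 0% = enzyme with vehicle and -100% = no enzyme basal signal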
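Enzyme source: human spleen homogenate, 1 ug/well. Buffer 50 mM citric acid/K phosphate pH 5.0, 0.01% Tween-20. 4-MU-alpha-glucoside 1 mM; 37 C x 40 min; NaOH/glycine stop; fluorescence.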
B2AR arrestin = agonists driving beta-arrestin recruitment to human beta2-adrenergic receptor. 0.02% of 330,000 active. P07550. AID 492947. Potency, µM (highest dose often 46.1 µM), for the others: top-dose activation, usual class: activators. beta-arrestin recruitment to beta2AR, cell-based reporter;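 also: potency is read from the fitted curve at half-maximal effect; 0% = DMSO controls and full agonism = EC100 isoproterenol or metaproterenol; nearly all actives have a fitted effect of over 65% in size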
Target sequence (P07550 whole entry, looked up): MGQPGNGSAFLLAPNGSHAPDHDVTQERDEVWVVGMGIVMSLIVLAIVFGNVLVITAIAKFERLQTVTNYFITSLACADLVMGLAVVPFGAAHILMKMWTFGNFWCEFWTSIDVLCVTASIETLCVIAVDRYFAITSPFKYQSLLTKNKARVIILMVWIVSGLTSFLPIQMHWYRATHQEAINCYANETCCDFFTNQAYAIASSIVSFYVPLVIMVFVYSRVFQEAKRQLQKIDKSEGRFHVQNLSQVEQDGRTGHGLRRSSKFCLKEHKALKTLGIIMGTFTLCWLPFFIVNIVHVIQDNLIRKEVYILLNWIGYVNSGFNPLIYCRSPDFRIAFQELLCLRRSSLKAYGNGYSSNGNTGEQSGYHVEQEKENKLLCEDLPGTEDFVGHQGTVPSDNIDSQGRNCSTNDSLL
GAA inh = blocks human lysosomal alpha-glucosidase | P10253 | purified human GAA, 4-MU-alpha-glucoside fluorescence | Potency, µM (series often up to 76.9 µM), for inactives: top-dose activity change, negative = inhibition, usual class: inhibitors | 0.005% of 200,000 active | AID 1466;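 also: potency is read from the fitted curve at half-maximal effect; plate controls were uninhibited enzyme wells for no effect and no-enzyme background for full effect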
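Read-out is 4-methylumbelliferone fluorescence (Ex 365/Em 440 nm) after NaOH/glycine stop at pH 10. Enzyme 4 nM, substrate 400 uM, pH 5.0 citrate buffer, 20 min room temperature; AC50 from Hill-equation concentration-response.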
GAA glycogen mod = alters human alpha-glucosidase cleavage of glycogen; P10253; recombinant GAA, glycogen substrate, Amplex Red glucose oxidase fluorescence; Potency, µM (top dose mostly 76.4 µM), for inactives: top-dose activity change, negative = inhibition, hits mostly inhibitors; 0.38% of 300,000 active; AID 2100;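 also: potency is read from the fitted curve at half-maximal effect; 0% = full enzyme reaction and -100% = no-enzyme basal signal; the screen sought inhibitors and activators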
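Recombinant human enzyme (4 nM); glycogen substrate; 37 C, 40 min, pH 5.0. Readout: coupled glucose oxidase/Amplex Red fluorescence.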
Coupling enz = inhibits coupling enzyme system, counter-screen for aldolase hits; coupling enzyme system counterscreen, AmpLite Red fluorescence; activity change, negative = inhibition, % at 58.2 µM, hits read low; 0.67% of 290,000 active; AID 2472; in the data active = activity change below about -30%
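First, compound is pin-transferred into glyceraldehyde-3-phosphate coupling-enzyme reagent at 57.5 uM final and held 10 min at RT. Next, substrate, coupling system and AmpLite Red are added. After 20 min RT, fluorescence (525/598 nm) is read.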
* hit, by the source's call; ? = inconclusive; nt = not tested or not shown; [ ] = remark or other dose. Unless noted, calls follow the shape of the dose curve; as a rule, active = well fitted curve in the direction sought with a large enough effect; inconclusive = small, poorly fitted or top-dose-only effect, or another doubt; inactive = no such curve, though single readings can be large; an effect the other way counts as inactive or inconclusive. Unless noted, % is scaled to controls: 0 for no effect and ±100 for the full control effect.

SMILES	GAA spleen mod	B2AR arrestin	GAA inh	GAA glycogen mod	Coupling enz
O=C(NNc1nc2cc3c(cc2s1)OCCO3)c1ccc(F)cc1	2.4%	-0.1%	-7.2%	24.0%	3.9
c1ccc(C(NCc2cccnc2)(c2ccccc2)c2ccccc2)cc1	5.3%	nt	nt	nt	3.5
Cc1nc2ccc(N=NN(C)C)cc2[nH]1	-1.6%	-0.3%	nt	4.8%	-35.3*
CCCSc1cc(NCCOC(C)=O)c([N+](=O)[O-])c2nonc12	-7.8%	0.3%	-28.7%	10.0%	-38.8*
CCc1ccc2oc(C(=O)NCC(c3ccc(Cl)cc3)N3CCOCC3)c(C)c2c1 (configuration not stated)	nt	nt	nt	3.5%[76.3 µM]	nt
CC(=O)N1CCn2c3c(c(=O)c4cc(C)ccc42)CCC31 (configuration not stated)	-0.4%	0.1%	13.0%	-8.4%	-42.3*
Cc1[nH]c2c(ccc3cccnc32)c1C	1.1%	0.1%	nt	3.7%	-14.0
CN1CC(C(=O)O)Cc2c1ccc1ccccc21 (configuration not stated)	6.8%	0.2%	?	-25.0%	-46.2*
O=C(N/N=C/c1cccnc1)c1ccccc1OCc1ccc(Br)cc1	6.6%	-0.1%	-1.9%	-0.5%	-37.6*
COC(=O)C1(C(=O)OC)C/C=C\Cc2ccccc2[C@@H]1C[N+](=O)[O-]	3.8%	nt	nt	nt	2.4
N#CC1=C(N)C(C#N)(C#N)C(c2cccnc2)C2CCCC=C12 (configuration not stated)	-0.9%	-0.1%	11.1%	-1.4%	-36.5*
Nc1ccc(O)c2c(=O)cc(-c3ccccc3Cl)oc12	9.1%[119 µM]	-1.1%	-9.0%[15.4 µM]	14.1µM*	-1.6
Cc1ccc(C(C[N+](=O)[O-])c2c(C)[nH]n(-c3ccccc3)c2=O)cc1 (configuration not stated)	1.3%	0.3%	-0.8%	?	-32.3*
Cc1c(NC(=O)CN2CCN(c3ccc([N+](=O)[O-])cc3)CC2)c(=O)n(-c2ccccc2)n1C	-9.3%	0.5%	-4.4%	3.1%	3.9
Cc1ccc(Nc2c(-c3c[nH]c4ccccc34)nc3ccccn23)cc1	nt	nt	nt	4.47µM*	nt
CNC(=S)NCCCCc1cnc[nH]1	-2.5%	nt	nt	nt	0.4
COC(=O)C1(C(=O)OC)CC2=CCC3C(=O)N(c4ccccc4)C(=O)C3C2Cc2ccccc2[C@@H]1C[N+](=O)[O-] (some centres not stated)	0.1%	nt	nt	nt	-0.5
COC(=O)c1[nH]c2cc(OC)c(OC)cc2c1NC(=O)Oc1ccccc1	-3.3%	0.0%	?	35.5µM*	-0.8
O=C(NCc1ccccc1)[C@]1(C(F)(F)F)C[C@H](CCC2CCCCC2)CCCO1	0.6%	nt	nt	nt	-0.2
Cc1nn(-c2ccccc2)c2c1cc1c(=O)n(C)c(=O)nc-1n2-c1cccc(Cl)c1	nt	nt	nt	12.2%[76.3 µM]	nt
COc1cc(C(=O)N(Cc2cccnc2)Cc2cc3cc4c(cc3[nH]c2=O)OCCO4)cc(OC)c1OC	12.9%	0.1%	?	-1.0%	-50.3*
CNC(=O)c1nnsc1S(=O)(=O)c1ccc(Cl)cc1	-0.1%	-0.2%	1.8%	-4.9%	0.8
CCOC(=O)N1CCN(C2=Nc3cccc4cccc2c34)CC1	-5.3%	0.4%	-7.6%	22.0%	-56.6*
CCCCn1c(-c2ccsc2)nc2c1c(=O)[nH]c(=O)n2CCC	-1.8%	-0.2%	-5.6%	-6.2%	-30.7*
CNC(=O)c1c(NC(=O)c2ccco2)sc2c1CCCC2	nt	0.1%	nt	-1.4%[76.3 µM]	nt
SMILES	GAA spleen mod	B2AR arrestin	GAA inh	GAA glycogen mod	Coupling enz
CCOc1ccc(NC(=O)C(c2ccccn2)N(C(=O)CCl)c2ccc(OC)cc2)cc1 (configuration not stated)	6.2%	-0.1%	3.1%	?	-42.5*
CCCc1cc(SCC(=O)Nc2c(C)n(C)n(-c3ccccc3)c2=O)n2c(nc3ccccc32)c1C#N	0.6%	3.55µM*	-3.1%	6.5%	-2.0
COC(=O)[C@H](COC(C)(C)C)NC(=O)O[C@@H]1C(=O)c2cc(Br)ccc2O[C@H]1c1cccc(OC)c1	1.5%	nt	nt	nt	-0.2
N[C@H](C(=O)O)C1C(C(=O)O)C1C(=O)O (some centres not stated)	4.3%	nt	nt	nt	nt
O=c1ccn(-c2cccc(C(F)(F)F)c2)nc1-c1ccn(-c2ccccc2)n1	-2.6%	-0.4%	-5.5%	2.8%	-37.8*
COC(=O)c1ccc(O)cc1	13.1%	-0.6%	nt	-1.9%	0.7
NNC(=O)c1nc(-c2ccccc2)n2c1CCCCC2	-8.2%	-0.8%	3.1%	17.6µM*	4.8
N#Cc1c(-c2ccccc2)nc(SCC(=O)N(c2ccccc2)c2ccccc2)[nH]c1=O	-0.2%	-0.8%	-5.2%	-4.8%	25.2
O=C(N/N=C/c1ccc(O)c(O)c1)c1cc(-c2ccccc2)nc2ccccc12	nt	0.1%	nt	nt	-1.8
Cc1cc(=O)c(C(=O)O)nn1-c1cccc(C(F)(F)F)c1	nt	0.0%	nt	-0.3%	1.4
Nc1ncnc2c1nc(Br)n2[C@@H]1O[C@H]2COP(=O)(O)O[C@@H]2[C@@H]1O	5.4%	nt	nt	nt	4.7
COc1ccc2[nH]c(=O)c(CNc3cccc(C)c3)cc2c1	10.3%	3.7%	14.9%	29.1%	-38.9*
CCOC(=O)c1ccc(NC(=S)NNC(C)(C)C)cc1	-5.5%	22.4µM*	nt	-27.7%	0.0
Cc1ccc(S(=O)(=O)Cc2cc(F)c([N+](=O)[O-])cc2[N+](=O)[O-])cc1	nt	0.1%	nt	nt	2.1
COc1cccc(C2=NCCc3cc4c(cc32)OCO4)c1OC	8.6%	0.4%	-2.6%	11.5%	-0.5
COCCNC(=O)CSc1nc2ccc(N3CCOCC3)cc2c(=O)n1Cc1ccc(OC)cc1	0.2%	0.4%	9.6%	-7.5%	-38.9*
Cc1ccc(NS(=O)(=O)c2cccs2)nc1	nt	1.2%	nt	nt	-3.1
Cn1c(=O)c2cc(C(=O)NCCCN3CCN(c4ccc(F)cc4)CC3)sc2c2ccccc21	nt	nt	nt	-22.3%[76.3 µM]	nt
COCc1cc(O)c(O)c(O)c1-c1c(COC)cc(O)c(O)c1O	-2.0%	nt	nt	nt	-48.9*
COc1ccccc1N1C(=O)CC(N(O)c2ccccc2)C1=O (configuration not stated)	-0.5%	-0.4%	1.0%	?	0.9
Cc1cc(=O)n(CCc2ccccc2)c(O)c1C#N	3.5%	-0.6%	-4.1%	-8.0%	-10.8
O=C(CC(=O)N/N=C/c1c(F)cccc1Cl)NCc1ccccc1	3.3%	-0.5%	-1.0%	1.3%	-39.3*
CN(C)c1ccc(N/C=C/C(=O)c2ccccc2)cc1	4.8%	0.7%	-13.5%	14.1µM*	-20.7
CCc1ccc(O)c(N=Cc2ccccc2O)c1	-4.0%	0.3%	-2.6%	11.1µM*	-0.1

From PubChem BioAssay
